From PubChem BioAssay
Only some compounds are listed: those with a hit (about 7.9% of all), similar ones and a draw of the others.
MCF10A rereplic: inducers of DNA re-replication in MCF 10A breast cells | MCF 10A DNA re-replication, Hoechst nuclear intensity, 48 h | Potency, µM (series often up to 46.1 µM), for inactives: at the top dose activity, positive = re-replication, actives largely listed as activators | 2.9% of 350,000 active; note: % of control where 0% means no effect; nearly all actives have a fitted effect of over 50% in size
KB-V1 cytotox: kills drug-selected multidrug resistant KB-V1 cells | KB-V1 MDR cells viability, CellTiter-Glo, 72 h | Potency, µM (doses to about 46.1 µM), actives largely listed as cytotoxic | 3.4% of 400,000 active; note: % is set by controls: 0 for no effect and ±100 for the full control effect; nearly all actives have a fitted effect of over 60% in size
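In this primary screen, KB-V1 cells overexpressing P-gp are incubated with library compounds (lowest to highest concentration) for 72 h at 37 degrees C before a luminescent ATP viability read.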
HT1080NT lethal: kills 2HG-producing HT-1080-NT fibrosarcoma cells; HT-1080-NT fibrosarcoma viability, CellTiter-Glo ATP luminescence, 48 h; Potency, µM (highest dose often 46.1 µM), without a hit: at the top dose activity, negative = less viability, usual class: cytotoxic; 1.6% of 360,000 active; AID 686970;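 note: NT is the 2HG producing partner of a matched IDH1 knockdown line; 0% = DMSO-treated cells and -100% = media-only wells without cells; nearly all actives have a fitted effect of over 55% in size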
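Fibrosarcoma NT cells, 750 per well in 5% FBS RPMI, were exposed to compound for 48 hours. Viability: CellTiter-Glo luminescence.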
SW480 rereplic: induces DNA re-replication in SW480 colon adenocarcinoma cells. SW480 DNA re-replication, Hoechst DNA content imaging, 48 h. Potency, µM (series often up to 46.1 µM), for the others: top-dose re-replication activation, most hits filed as activators. 1.8% of 340,000 active. AID 624297; note: % of control where 0% means no effect; nearly all actives have a fitted effect of over 55% in size
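First, 250 cells per well were seeded. Next, compound or vehicle (23 nL) was pinned in, plates sat 48 hr at 37 C. Finally Hoechst was added for 40 min before fluorescence scanning.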
KB-3-1 tox: KB-3-1 parental cell cytotoxicity. KB-3-1 viability, CellTiter-Glo ATP luminescence, 72 h. 1.4% of 400,000 active. Potency, µM (highest dose often 46.1 µM), most hits filed as cytotoxic; note: % is set by controls: 0 for no effect and ±100 for the full control effect; nearly all actives have a fitted effect of over 60% in size
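Here the drug-naive KB-3-1 line serves as comparator for MDR sub-line selectivity; cells received compound titrations, 72 h at 37 °C, then CellTiter-Glo readout.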
HT1080 IDH1KD tx: toxicity to HT-1080 IDH1 knockdown cells (counter line) | HT-1080 IDH1 knockdown viability, ATP luminescence, 48 h | 2% of 360,000 active | Potency, µM (highest dose often 46.1 µM), inactives show at the highest dose activity, negative = toxicity, hits mostly cytotoxic;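 note: 0% = DMSO wells and -100% = cell-free medium wells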
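Using the IDH1-knockdown HT-1080 line run in the same batch and compound series as the NT line, viability after 48 h at 37 °C was determined by CellTiter-Glo luminescence and expressed as % activity.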
* marks the source's active call; other numbers are inactive results; i = inactive; ? = inconclusive; . = no result given. Calls come from the whole dose curve; as a rule, active = well fitted curve in the direction sought with a large enough effect; inconclusive = small, poorly fitted or top-dose-only effect, or another doubt; inactive = no such curve, though single readings can be large; an effect the other way counts as inactive or inconclusive. Potency is the fitted concentration of half-maximal effect.

SMILES	MCF10A rereplic	KB-V1 cytotox	HT1080NT lethal	SW480 rereplic	KB-3-1 tox	HT1080 IDH1KD tx
COc1ccc(CNC(=O)CN2C(=O)COc3ccc(S(=O)(=O)Nc4ccccc4)cc32)cc1	.	i	.	.	i	.
COc1cc(CNC(=O)c2cnc(SC)nc2-c2ccccc2)cc(OC)c1OC	.	i	.	.	i	.
CCc1ccc(Nc2cc(C)nc3nc(Cc4ccc(Cl)cc4)nn23)cc1	.	?	.	.	20.6µM*	.
CCCCC1Cc2[nH][nH]c(=O)c2C(c2ccc(F)cc2)O1 (centres undefined)	.	i	?	.	i	25.9µM*
Cc1c(C(=O)OC2CCCCC2)[nH]c2c1C(=O)CC(c1ccc(C(C)(C)C)cc1)C2 (centres undefined)	.	i	.	.	i	.
CCOC(=O)c1c(CN2CCN(CC#N)CC2)n(C)c2cc(Br)c(OC)cc12	?	i	?	?	i	20.6µM*
O=C(CN1C(=O)COc2ccc(S(=O)(=O)NC3CCCC3)cc21)NCc1ccc(Cl)cc1	.	i	.	.	i	.
CC1=CS/C(=C(/C#N)C(=O)NCc2ccco2)N1c1ccccc1	5.6%	i	2.8%	-2.0%	i	4.3%
Cc1ccc(-n2c(=O)c3ccc(C(=O)NCc4ccccc4Cl)cc3n(Cc3ccccc3F)c2=O)cc1	.	i	.	.	i	.
Fc1ccc(CNc2ncnc3c2c(-c2ccccc2)cn3-c2ccccc2)cc1	.	i	.	.	?	.
Cc1cc(C(=O)Nc2c(C)nn(Cc3c(Cl)cccc3Cl)c2C)no1	-4.0%	9.2µM*	?	-1.2%	i	?
O=C(Sc1ccccc1)c1cccc(Cn2cc(C(F)(F)F)ccc2=O)c1	?	?	18.4µM*	18.4%	i	23.1µM*
COc1cc2nc(NCCCN3CCN(C)CC3)n3nc(-c4ccccc4)nc3c2cc1OC	13µM*	?	16.4µM*	?	?	?
CCOc1ccccc1C1CC(=O)NC2=C1C(=O)CCC2 (centres undefined)	?	?	?	18.4µM*	?	23.1µM*
CC1CCc2c(sc(NC(=O)Cn3nc(C(=O)O)c4ccccc4c3=O)c2C#N)C1 (centres undefined)	?	i	7.8%	-5.1%	i	8.1%
O=C(/C=C/Nc1ccc([N+](=O)[O-])cc1Br)c1cccc2ccccc12	2.5%	i	-3.6%	?	23.1µM*	1.4%
Cc1sc(NC(=O)c2ccco2)c(C(c2cccnc2)N2CCN(CCO)CC2)c1C (centres undefined)	26.0%	i	-5.7%	-22.2%	i	0.3%
CCCSc1ccc2nc(-c3ccccc3)cn2c1	?	20.6µM*	11.6µM*	.	18.4µM*	11.6µM*
O=C(O)C1Nc2ccccc2C2C=CCC12 (centres undefined)	.	?	.	.	i	.
Cc1ccc(C)c(NC(=O)CN(C)C(=O)c2cccc(S(=O)(=O)N3CCN(Cc4ccccc4)CC3)c2)c1	14.5%	?	20.6µM*	2.2%	?	?
COc1cc(NC(=O)C2=C(N3CCOCC3)/C(=C\c3ccc(N(C)C)cc3)CCC2)cc(OC)c1OC	18.4µM*	2.59µM*	?	10.3µM*	11.6µM*	29.1µM*
CC1(C)CC(=O)C=C(c2n[nH]nc2C2=CCCCC2)C1	.	i	3.0%	.	i	1.5%
COc1cccc(S(=O)(=O)N(C)C[C@H]2Oc3cc(Br)ccc3S(=O)(=O)N([C@@H](C)CO)C[C@H]2C)c1	.	9.2µM*	-8.8%	.	i	-8.9%
COC(=O)C1=CN(C2CC2)C=C(C(=O)OC)C1c1ccc(C(F)(F)F)cc1	?	i	16.3%	?	i	7.2%
CC(=O)c1ccc(NC(=O)C2CCC(CNS(=O)(=O)c3cccs3)CC2)cc1 (centres undefined)	.	i	.	.	i	.
SMILES	MCF10A rereplic	KB-V1 cytotox	HT1080NT lethal	SW480 rereplic	KB-3-1 tox	HT1080 IDH1KD tx
CCOC(=O)/C(Sc1nc(-c2ccccc2)cc(-c2ccccc2)c1C#N)=C(\C)O	3.66µM*	i	11.5%	11.6µM*	i	10.3%
O=C(Nc1ccccc1)c1ccc(Br)c(S(=O)(=O)N2CCCCC2)c1	.	i	.	.	?	.
Cc1cc2cc(C#N)c(NCCNC(=S)NCCCN3CCOCC3)nc2cc1C	20.6µM*	?	?	16.4µM*	i	?
Cc1sc2nc(CN3CCOCC3)nc(N3CCOCC3)c2c1C	1.3%	?	11.6%	-1.7%	i	3.2%
Cc1nc2ccn(Cc3cccnc3)c(=O)c2cc1C(=O)Nc1ccc(F)cc1F	.	i	.	.	i	.
CCOc1ccc(S(=O)(=O)N2CC(=O)Nc3ccccc32)cc1	?	?	?	14.6µM*	?	11.6µM*
COc1ccccc1/C=C(\C#N)c1nc(-c2cc3ccccc3oc2=O)cs1	.	i	.	.	i	.
O=C(Nc1cccc(S(=O)(=O)Nc2ccc(Cl)cc2)c1)c1ccc(Cl)nc1	4.8%	i	?	-5.1%	?	?
CC[C@@]12CCCN3CCc4c(n(c5ccccc45)C(=O)C1)[C@H]32	?	.	.	11.4µM*	.	.
O=C(Nc1ccc(Cl)cc1Cl)[C@@H]1CC=C[C@@H]2CCN(C3CCCCC3)C(=O)[C@@H]21	.	i	.	.	i	.
Cc1cc(C)c(NC(=O)c2cc(S(=O)(=O)N3CCC4(CC3)OCCO4)ccc2F)c(C)c1	.	i	.	.	i	.
COc1cccc(CN2C(=O)c3ccccc3Sc3ccc(C(=O)NCCc4ccc(C)cc4)cc32)c1	.	i	.	.	i	.
O=C(N/N=C/c1ccccc1OC(F)F)c1cc(-c2ccncc2)nc2ccccc12	4.61µM*	i	?	11.6µM*	18.4µM*	2.06µM*
CC(NS(=O)(=O)c1ccccc1)C(c1cccs1)N1CCN(c2ccccc2)CC1 (centres undefined)	?	6.51µM*	?	5.3%	?	?
O=C(Nc1cccc2cccnc12)c1ccc(Cl)cc1Cl	-1.0%	i	-2.3%	3.4%	i	0.0%
Cc1ccc(CCNS(=O)(=O)c2c(C)nc3sc(C)c(C)n3c2=O)cc1	.	i	.	.	i	.
CCCCNC(=O)C1c2ccccc2OCC(=O)N1CCc1ccc(OC)c(OC)c1 (centres undefined)	.	i	14.9%	.	i	7.0%
Cc1cccc(Oc2nc3c(c(=O)n(C)c(=O)n3C)n2C)c1C	.	i	.	.	i	.
O=C(C[n+]1cccc2cccc(O)c21)c1ccc(Br)cc1	.	i	.	.	i	.
CC1CC(C)CN(C(=O)C(NS(=O)(=O)c2ccc(Br)s2)c2ccccc2)C1 (centres undefined)	16.4µM*	i	-25.8%	-96.9%	i	?
O=C(Nc1ccccc1Cl)c1ccc([N+](=O)[O-])o1	13µM*	i	?	7.31µM*	23.1µM*	20.6µM*
COC(=O)C[C@H]1c2ccccc2S(=O)(=O)N1c1cccc(OC)c1	29.4%	i	15.3%	0.2%	i	4.6%
